# Results as given in publication PMC3315485, “Probing the Informational and Regulatory Plasticity of a Transcription Factor DNA–Binding Domain”.
# Residue numbers refer to the chain shown, from its start.
# Key:
# Assay in all cases: MITOMI; MITOMI, 295 K (22 C); buffer, salt and pH not stated in the material; high values mean tight binding
# Settings in all cases: protein: ivt; label: fluorescent; dsDNA, one strand shown
# MarA wild type (WQR) = target: T1, MarA wild type (WQR) (Escherichia coli, UniProt P0ACH5 1-127)
# T1 sequence: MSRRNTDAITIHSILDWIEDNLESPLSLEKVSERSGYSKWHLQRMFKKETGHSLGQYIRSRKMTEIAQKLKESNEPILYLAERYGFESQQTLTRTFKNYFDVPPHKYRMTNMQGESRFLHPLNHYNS
# Summary of the method: (§1)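 Association constants were determined by MITOMI and are expressed for each site relative to the site with the highest affinity for the same protein variant. The MarA protein variants were made with the RTS E. coli HY kit by in vitro transcription and translation and labelled through addition of tRNA-lys-bodipy-fl. Testing covered 64 synthesized mar binding site variants, with fluorescence read on Genepix at 295K.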
# MarA RQR = target: T2, MarA RQR (Escherichia coli, UniProt P0ACH5 1-127, W40R)
# T2 sequence: T1 sequence with W40R
# Summary of the method: as §1
# MarA RTR = target: T3, MarA RTR (Escherichia coli, UniProt P0ACH5 1-127, W40R;Q43T)
# T3 sequence: T1 sequence with W40R, Q43T
# Summary of the method: as §1
# MarA SAR = target: T4, MarA SAR (Escherichia coli, UniProt P0ACH5 1-127, W40S;Q43A)
# T4 sequence: T1 sequence with W40S, Q43A
# Summary of the method: as §1
# MarA TRR = target: T5, MarA TRR (Escherichia coli, UniProt P0ACH5 1-127, W40T;Q43R)
# T5 sequence: T1 sequence with W40T, Q43R
# Summary of the method: as §1
Sequence,binding signal (MarA wild type (WQR)),binding signal (MarA RQR),binding signal (MarA RTR),binding signal (MarA SAR),binding signal (MarA TRR)
ATGTCGCGTTTTGCTAAAT,0.426 Ka relative to the best site of the variant,0.635 Ka relative to the best site of the variant,0.353 Ka relative to the best site of the variant,0.219 Ka relative to the best site of the variant,0.463 Ka relative to the best site of the variant
ATGAGCCGTTTTGCTAAAT,0.237 Ka relative to the best site of the variant,0.107 Ka relative to the best site of the variant,0.27 Ka relative to the best site of the variant,1 Ka relative to the best site of the variant,0.448 Ka relative to the best site of the variant
ATGGGACGTTTTGCTAAAT,0.34 Ka relative to the best site of the variant,0.136 Ka relative to the best site of the variant,,0.498 Ka relative to the best site of the variant,0.361 Ka relative to the best site of the variant
ATGCCACGTTTTGCTAAAT,0.646 Ka relative to the best site of the variant,0.243 Ka relative to the best site of the variant,0.223 Ka relative to the best site of the variant,0.379 Ka relative to the best site of the variant,0.497 Ka relative to the best site of the variant
ATGCAGCGTTTTGCTAAAT,0.293 Ka relative to the best site of the variant,0.105 Ka relative to the best site of the variant,0.149 Ka relative to the best site of the variant,0.357 Ka relative to the best site of the variant,0.477 Ka relative to the best site of the variant
ATGACCCGTTTTGCTAAAT,0.32 Ka relative to the best site of the variant,0.701 Ka relative to the best site of the variant,0.63 Ka relative to the best site of the variant,0.573 Ka relative to the best site of the variant,0.379 Ka relative to the best site of the variant
ATGGTTCGTTTTGCTAAAT,0.203 Ka relative to the best site of the variant,0.13 Ka relative to the best site of the variant,0.189 Ka relative to the best site of the variant,0.805 Ka relative to the best site of the variant,0.368 Ka relative to the best site of the variant
ATGGCACGTTTTGCTAAAT,1 Ka relative to the best site of the variant,0.647 Ka relative to the best site of the variant,0.432 Ka relative to the best site of the variant,0.741 Ka relative to the best site of the variant,0.392 Ka relative to the best site of the variant
ATGCTGCGTTTTGCTAAAT,0.442 Ka relative to the best site of the variant,0.169 Ka relative to the best site of the variant,,0.521 Ka relative to the best site of the variant,0.588 Ka relative to the best site of the variant
ATGACACGTTTTGCTAAAT,0.709 Ka relative to the best site of the variant,0.337 Ka relative to the best site of the variant,0.249 Ka relative to the best site of the variant,0.637 Ka relative to the best site of the variant,0.369 Ka relative to the best site of the variant
ATGGATCGTTTTGCTAAAT,0.224 Ka relative to the best site of the variant,0.112 Ka relative to the best site of the variant,0.202 Ka relative to the best site of the variant,0.393 Ka relative to the best site of the variant,0.365 Ka relative to the best site of the variant
ATGGTCCGTTTTGCTAAAT,0.209 Ka relative to the best site of the variant,0.18 Ka relative to the best site of the variant,0.146 Ka relative to the best site of the variant,0.98 Ka relative to the best site of the variant,0.442 Ka relative to the best site of the variant
ATGTTTCGTTTTGCTAAAT,0.217 Ka relative to the best site of the variant,0.214 Ka relative to the best site of the variant,0.716 Ka relative to the best site of the variant,0.21 Ka relative to the best site of the variant,0.539 Ka relative to the best site of the variant
ATGGCGCGTTTTGCTAAAT,0.334 Ka relative to the best site of the variant,0.577 Ka relative to the best site of the variant,0.685 Ka relative to the best site of the variant,0.973 Ka relative to the best site of the variant,0.415 Ka relative to the best site of the variant
ATGGGCCGTTTTGCTAAAT,0.236 Ka relative to the best site of the variant,0.147 Ka relative to the best site of the variant,0.196 Ka relative to the best site of the variant,0.575 Ka relative to the best site of the variant,0.368 Ka relative to the best site of the variant
ATGGAACGTTTTGCTAAAT,0.299 Ka relative to the best site of the variant,0.208 Ka relative to the best site of the variant,0.23 Ka relative to the best site of the variant,0.646 Ka relative to the best site of the variant,0.432 Ka relative to the best site of the variant
ATGATACGTTTTGCTAAAT,0.279 Ka relative to the best site of the variant,0.108 Ka relative to the best site of the variant,0.208 Ka relative to the best site of the variant,0.962 Ka relative to the best site of the variant,0.498 Ka relative to the best site of the variant
ATGTTACGTTTTGCTAAAT,0.288 Ka relative to the best site of the variant,0.135 Ka relative to the best site of the variant,0.177 Ka relative to the best site of the variant,0.202 Ka relative to the best site of the variant,0.518 Ka relative to the best site of the variant
ATGAAGCGTTTTGCTAAAT,0.256 Ka relative to the best site of the variant,0.0942 Ka relative to the best site of the variant,0.204 Ka relative to the best site of the variant,0.677 Ka relative to the best site of the variant,0.338 Ka relative to the best site of the variant
ATGCTCCGTTTTGCTAAAT,0.244 Ka relative to the best site of the variant,0.108 Ka relative to the best site of the variant,0.201 Ka relative to the best site of the variant,0.548 Ka relative to the best site of the variant,0.445 Ka relative to the best site of the variant
ATGCTTCGTTTTGCTAAAT,0.341 Ka relative to the best site of the variant,0.157 Ka relative to the best site of the variant,0.723 Ka relative to the best site of the variant,0.508 Ka relative to the best site of the variant,0.576 Ka relative to the best site of the variant
